# Results taken from publication PMC7862700, “An all-to-all approach to the identification of sequence-specific readers for epigenetic DNA modifications on cytosine”.
# Tests used:
# Assay in all cases: DAPPL (digital affinity profiling via proximity ligation, sequencing); 10 mM Tris-HCl pH 7.5, 50 mM NaCl, 1 mM DTT, 4% glycerol, room temperature, 30 min; GST-TFs on glutathione beads, 16-mer random dsDNA library, 0.1% formaldehyde crosslink after washing; high values mean tight binding
# FLI1 = biological target: T1, FLI1 (Homo sapiens, UniProt Q01543 1-452); conditions: protein: recombinant; tags: N-terminal GST; dsDNA, one strand shown
# T1 sequence: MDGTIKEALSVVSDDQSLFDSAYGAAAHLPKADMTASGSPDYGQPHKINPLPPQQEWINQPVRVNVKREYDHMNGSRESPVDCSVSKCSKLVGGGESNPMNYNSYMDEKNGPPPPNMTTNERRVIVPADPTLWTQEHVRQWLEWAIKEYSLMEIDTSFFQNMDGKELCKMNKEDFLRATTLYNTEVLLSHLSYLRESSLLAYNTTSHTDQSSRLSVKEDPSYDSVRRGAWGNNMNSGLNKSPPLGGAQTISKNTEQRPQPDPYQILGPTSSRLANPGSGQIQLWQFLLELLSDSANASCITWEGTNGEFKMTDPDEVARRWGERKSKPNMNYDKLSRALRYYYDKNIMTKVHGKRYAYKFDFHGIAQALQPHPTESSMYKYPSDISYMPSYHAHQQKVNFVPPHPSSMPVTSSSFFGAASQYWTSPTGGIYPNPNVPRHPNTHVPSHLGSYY
# In short: (§1)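 Each value of binding signal is a hexamer's read frequency for a factor divided by the same hexamer's frequency in the tag-only sample. Barcoded, bead-captured GST fusions of human transcription factors made in yeast were pooled with that sample and incubated with 200 nmole of a random double-stranded 16-mer DNA library in Tris/NaCl/DTT/glycerol buffer at room temperature for 30 min. Washing, 0.1% formaldehyde crosslinking, proximity ligation, PCR and Illumina NextSeq500 sequencing followed.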
# ELK1 = biological target: T2, ELK1 (Homo sapiens, UniProt P19419 1-428); conditions: protein: recombinant; tags: N-terminal GST; dsDNA, one strand shown
# T2 sequence: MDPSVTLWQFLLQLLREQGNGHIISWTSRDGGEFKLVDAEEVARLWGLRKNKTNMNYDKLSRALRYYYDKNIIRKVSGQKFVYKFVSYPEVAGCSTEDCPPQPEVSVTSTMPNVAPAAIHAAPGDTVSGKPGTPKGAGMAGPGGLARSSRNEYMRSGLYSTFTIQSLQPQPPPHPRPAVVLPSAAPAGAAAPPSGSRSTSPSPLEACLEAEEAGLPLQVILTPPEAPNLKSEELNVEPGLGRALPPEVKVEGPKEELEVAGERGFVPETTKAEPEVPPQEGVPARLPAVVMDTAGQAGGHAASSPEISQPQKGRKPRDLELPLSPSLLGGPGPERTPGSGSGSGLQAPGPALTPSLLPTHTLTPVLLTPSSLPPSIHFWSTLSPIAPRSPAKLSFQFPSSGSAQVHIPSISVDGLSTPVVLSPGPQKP
# In short: as §1
# GABPA = biological target: T3, GABPA (Homo sapiens, UniProt Q06546 1-454); conditions: protein: recombinant; tags: N-terminal GST; dsDNA, one strand shown
# T3 sequence: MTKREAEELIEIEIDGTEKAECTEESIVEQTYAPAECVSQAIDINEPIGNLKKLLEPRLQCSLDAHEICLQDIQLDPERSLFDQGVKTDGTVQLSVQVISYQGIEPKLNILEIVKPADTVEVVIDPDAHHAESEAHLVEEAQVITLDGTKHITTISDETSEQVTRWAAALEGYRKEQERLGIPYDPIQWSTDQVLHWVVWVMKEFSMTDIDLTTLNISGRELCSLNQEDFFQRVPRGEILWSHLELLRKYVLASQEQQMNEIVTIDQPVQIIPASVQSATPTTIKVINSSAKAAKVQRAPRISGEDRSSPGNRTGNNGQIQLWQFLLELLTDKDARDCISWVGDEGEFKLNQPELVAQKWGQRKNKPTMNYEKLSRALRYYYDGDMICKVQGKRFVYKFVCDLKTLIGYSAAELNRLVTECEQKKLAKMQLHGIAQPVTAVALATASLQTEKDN
# In short: as §1
# ERG = biological target: T4, ERG (Homo sapiens, UniProt P11308 1-479); conditions: protein: recombinant; tags: N-terminal GST; dsDNA, one strand shown
# T4 sequence: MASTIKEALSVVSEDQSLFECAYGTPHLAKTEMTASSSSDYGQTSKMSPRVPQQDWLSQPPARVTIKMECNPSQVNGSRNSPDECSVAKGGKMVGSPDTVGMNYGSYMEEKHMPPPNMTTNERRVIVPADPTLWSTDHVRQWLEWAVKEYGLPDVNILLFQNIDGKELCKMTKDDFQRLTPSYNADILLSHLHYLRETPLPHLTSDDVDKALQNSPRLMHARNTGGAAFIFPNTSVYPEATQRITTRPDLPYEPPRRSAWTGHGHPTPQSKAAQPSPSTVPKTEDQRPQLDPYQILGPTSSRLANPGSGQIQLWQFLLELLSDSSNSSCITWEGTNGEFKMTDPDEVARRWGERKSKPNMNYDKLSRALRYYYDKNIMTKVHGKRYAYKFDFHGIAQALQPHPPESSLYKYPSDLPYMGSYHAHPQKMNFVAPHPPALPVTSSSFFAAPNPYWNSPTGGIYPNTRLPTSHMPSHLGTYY
# In short: as §1
# ELF1 = ELF1 (Homo sapiens, UniProt P32519 1-619); conditions: protein: recombinant; tags: N-terminal GST; dsDNA, one strand shown
# Sequence of ELF1 (P32519 whole entry): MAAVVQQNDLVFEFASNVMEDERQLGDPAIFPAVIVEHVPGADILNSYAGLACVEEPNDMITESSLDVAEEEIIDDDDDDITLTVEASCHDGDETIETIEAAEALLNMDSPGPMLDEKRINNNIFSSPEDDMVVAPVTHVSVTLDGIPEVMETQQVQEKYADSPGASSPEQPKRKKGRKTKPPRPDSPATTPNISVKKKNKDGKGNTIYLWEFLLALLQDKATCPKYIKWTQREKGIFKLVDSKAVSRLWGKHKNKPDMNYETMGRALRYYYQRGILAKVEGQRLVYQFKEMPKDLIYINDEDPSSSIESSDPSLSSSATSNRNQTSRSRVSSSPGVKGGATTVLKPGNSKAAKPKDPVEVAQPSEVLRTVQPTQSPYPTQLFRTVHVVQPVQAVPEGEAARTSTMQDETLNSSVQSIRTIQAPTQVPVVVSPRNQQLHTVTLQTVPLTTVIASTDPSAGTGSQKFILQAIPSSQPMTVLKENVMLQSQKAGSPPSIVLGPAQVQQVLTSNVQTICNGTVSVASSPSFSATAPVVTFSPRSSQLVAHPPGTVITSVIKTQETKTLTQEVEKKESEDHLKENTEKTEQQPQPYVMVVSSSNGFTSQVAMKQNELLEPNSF
# In short: as §1
# EHF = biological target: T5, EHF (Homo sapiens, UniProt Q9NZC4 1-300); conditions: protein: recombinant; tags: N-terminal GST; dsDNA, one strand shown
# T5 sequence: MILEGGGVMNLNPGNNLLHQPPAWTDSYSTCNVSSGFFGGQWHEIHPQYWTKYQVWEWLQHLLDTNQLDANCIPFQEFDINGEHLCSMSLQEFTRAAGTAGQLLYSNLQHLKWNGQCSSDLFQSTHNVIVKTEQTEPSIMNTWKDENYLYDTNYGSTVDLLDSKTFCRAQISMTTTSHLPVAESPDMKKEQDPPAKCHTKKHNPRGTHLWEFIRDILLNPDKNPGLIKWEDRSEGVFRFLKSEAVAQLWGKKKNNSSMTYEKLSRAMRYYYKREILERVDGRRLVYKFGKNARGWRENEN
# In short: as §1
# SPI1 = SPI1 (Homo sapiens, UniProt P17947 1-270); conditions: protein: recombinant; tags: N-terminal GST; dsDNA, one strand shown
# In short: as §1
# SPIB = SPIB (Homo sapiens, UniProt Q01892 1-262); conditions: protein: recombinant; tags: N-terminal GST; dsDNA, one strand shown
# Sequence of SPIB (Q01892 whole entry): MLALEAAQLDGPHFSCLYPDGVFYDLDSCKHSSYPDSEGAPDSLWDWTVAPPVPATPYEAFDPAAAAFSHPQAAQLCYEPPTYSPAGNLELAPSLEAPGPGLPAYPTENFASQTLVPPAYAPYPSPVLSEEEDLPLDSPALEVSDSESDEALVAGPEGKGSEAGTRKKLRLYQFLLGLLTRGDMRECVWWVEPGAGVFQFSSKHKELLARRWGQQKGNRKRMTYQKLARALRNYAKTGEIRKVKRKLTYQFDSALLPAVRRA
# In short: as §1
# ELK3 = biological target: T6, ELK3 (Homo sapiens, UniProt P41970 1-407); conditions: protein: recombinant; tags: N-terminal GST; dsDNA, one strand shown
# T6 sequence: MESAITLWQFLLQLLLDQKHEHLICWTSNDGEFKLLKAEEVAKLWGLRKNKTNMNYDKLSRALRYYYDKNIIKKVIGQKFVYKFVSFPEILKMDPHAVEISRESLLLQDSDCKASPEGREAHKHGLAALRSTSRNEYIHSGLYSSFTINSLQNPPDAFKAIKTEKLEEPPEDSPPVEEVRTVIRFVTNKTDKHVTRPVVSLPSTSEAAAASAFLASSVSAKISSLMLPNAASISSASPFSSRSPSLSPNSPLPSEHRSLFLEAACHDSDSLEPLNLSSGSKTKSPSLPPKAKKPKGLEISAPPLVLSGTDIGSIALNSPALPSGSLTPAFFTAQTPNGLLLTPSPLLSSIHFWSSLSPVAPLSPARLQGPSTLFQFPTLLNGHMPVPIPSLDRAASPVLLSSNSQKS
# In short: as §1
# FEV = biological target: T7, FEV (Homo sapiens, UniProt Q99581 1-238); conditions: protein: recombinant; tags: N-terminal GST; dsDNA, one strand shown
# T7 sequence: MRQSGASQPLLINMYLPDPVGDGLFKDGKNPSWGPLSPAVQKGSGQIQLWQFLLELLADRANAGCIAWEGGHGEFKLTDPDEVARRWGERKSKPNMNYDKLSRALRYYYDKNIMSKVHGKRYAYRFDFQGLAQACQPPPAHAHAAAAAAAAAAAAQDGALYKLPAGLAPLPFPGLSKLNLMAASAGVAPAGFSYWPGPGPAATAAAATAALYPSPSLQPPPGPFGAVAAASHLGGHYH
# In short: as §1
# ETV5 = ETV5 (Homo sapiens, UniProt P41161 1-510); conditions: protein: recombinant; tags: N-terminal GST; dsDNA, one strand shown
# Sequence of ETV5 (P41161 whole entry): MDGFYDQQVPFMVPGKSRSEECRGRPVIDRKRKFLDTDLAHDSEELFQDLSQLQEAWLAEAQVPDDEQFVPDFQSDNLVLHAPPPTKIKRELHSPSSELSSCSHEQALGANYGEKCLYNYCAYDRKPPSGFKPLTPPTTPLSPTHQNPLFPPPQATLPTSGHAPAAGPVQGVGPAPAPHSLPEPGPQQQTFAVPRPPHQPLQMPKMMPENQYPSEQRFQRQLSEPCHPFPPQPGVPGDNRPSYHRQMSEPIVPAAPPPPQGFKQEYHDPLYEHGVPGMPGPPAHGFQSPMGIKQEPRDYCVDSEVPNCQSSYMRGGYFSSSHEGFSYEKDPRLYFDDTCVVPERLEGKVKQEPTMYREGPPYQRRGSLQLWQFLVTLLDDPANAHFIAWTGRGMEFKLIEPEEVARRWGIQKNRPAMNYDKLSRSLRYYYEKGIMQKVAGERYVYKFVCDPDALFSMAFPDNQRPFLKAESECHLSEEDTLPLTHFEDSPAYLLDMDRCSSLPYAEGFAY
# In short: as §1
# HSF1 = HSF1 (Homo sapiens, UniProt Q00613 1-529); conditions: protein: recombinant; tags: N-terminal GST; chain copies: 3; dsDNA, one strand shown
# Sequence of HSF1 (Q00613 whole entry): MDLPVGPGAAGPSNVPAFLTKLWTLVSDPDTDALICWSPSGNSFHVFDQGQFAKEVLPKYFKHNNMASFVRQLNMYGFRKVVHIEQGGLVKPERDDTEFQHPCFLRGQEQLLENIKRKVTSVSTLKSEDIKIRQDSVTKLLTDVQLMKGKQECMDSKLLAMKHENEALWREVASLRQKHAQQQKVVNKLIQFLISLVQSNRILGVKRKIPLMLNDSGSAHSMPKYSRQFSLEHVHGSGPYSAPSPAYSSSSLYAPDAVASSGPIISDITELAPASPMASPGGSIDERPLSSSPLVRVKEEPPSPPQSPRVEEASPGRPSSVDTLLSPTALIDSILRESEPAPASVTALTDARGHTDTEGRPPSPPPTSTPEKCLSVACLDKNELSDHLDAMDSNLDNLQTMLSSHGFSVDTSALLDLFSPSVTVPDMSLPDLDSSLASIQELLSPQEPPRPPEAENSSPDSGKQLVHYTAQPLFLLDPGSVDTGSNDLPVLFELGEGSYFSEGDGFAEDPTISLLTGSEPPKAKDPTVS
# In short: as §1
# SPIC = biological target: T8, SPIC (Homo sapiens, UniProt Q8N5J4 1-248); conditions: protein: recombinant; tags: N-terminal GST; dsDNA, one strand shown
# T8 sequence: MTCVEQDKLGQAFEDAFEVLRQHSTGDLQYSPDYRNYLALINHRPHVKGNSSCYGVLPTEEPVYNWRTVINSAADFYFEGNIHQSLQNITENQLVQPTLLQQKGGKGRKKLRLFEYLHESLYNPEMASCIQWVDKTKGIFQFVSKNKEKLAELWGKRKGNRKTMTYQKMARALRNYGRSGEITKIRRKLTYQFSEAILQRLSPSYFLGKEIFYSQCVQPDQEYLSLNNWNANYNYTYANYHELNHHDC
# In short: as §1
# ELF4 = ELF4 (Homo sapiens, UniProt Q99607 1-663); conditions: protein: recombinant; tags: N-terminal GST; dsDNA, one strand shown
# Sequence of ELF4 (Q99607 whole entry): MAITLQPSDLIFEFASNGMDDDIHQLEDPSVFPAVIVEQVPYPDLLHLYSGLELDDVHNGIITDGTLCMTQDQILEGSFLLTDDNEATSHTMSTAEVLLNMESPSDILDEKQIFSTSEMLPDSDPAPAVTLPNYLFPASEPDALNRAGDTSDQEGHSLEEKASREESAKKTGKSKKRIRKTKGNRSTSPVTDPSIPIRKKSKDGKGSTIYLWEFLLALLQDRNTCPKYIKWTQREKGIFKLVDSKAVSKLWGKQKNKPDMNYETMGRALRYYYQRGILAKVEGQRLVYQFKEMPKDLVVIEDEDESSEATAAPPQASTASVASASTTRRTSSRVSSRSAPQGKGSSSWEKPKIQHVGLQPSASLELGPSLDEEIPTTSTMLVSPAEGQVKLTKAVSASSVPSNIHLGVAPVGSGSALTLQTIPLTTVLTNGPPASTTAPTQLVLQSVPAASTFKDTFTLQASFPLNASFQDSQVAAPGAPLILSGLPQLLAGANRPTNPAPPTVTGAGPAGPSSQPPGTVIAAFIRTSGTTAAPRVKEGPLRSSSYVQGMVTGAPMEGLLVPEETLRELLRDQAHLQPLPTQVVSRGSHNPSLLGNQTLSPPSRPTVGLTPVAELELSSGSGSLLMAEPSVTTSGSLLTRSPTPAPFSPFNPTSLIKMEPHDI
# In short: as §1
# ELK4 = biological target: T9, ELK4 (Homo sapiens, UniProt P28324-2 1-405); conditions: protein: recombinant; tags: N-terminal GST; dsDNA, one strand shown
# T9 sequence: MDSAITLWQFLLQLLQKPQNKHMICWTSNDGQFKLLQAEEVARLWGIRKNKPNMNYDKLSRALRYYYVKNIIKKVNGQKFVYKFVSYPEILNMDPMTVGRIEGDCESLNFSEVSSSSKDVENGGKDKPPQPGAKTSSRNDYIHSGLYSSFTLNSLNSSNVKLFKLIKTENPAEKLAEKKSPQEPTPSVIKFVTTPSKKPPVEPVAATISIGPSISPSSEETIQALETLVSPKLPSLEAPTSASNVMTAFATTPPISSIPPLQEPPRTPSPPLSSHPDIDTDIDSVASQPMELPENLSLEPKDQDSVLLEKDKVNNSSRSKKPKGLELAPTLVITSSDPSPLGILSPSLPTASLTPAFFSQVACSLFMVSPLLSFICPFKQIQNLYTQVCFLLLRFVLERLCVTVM
# In short: as §1
# ETV2 = biological target: T10, ETV2 (Homo sapiens, UniProt O00321 1-342); conditions: protein: recombinant; tags: N-terminal GST; dsDNA, one strand shown
# T10 sequence: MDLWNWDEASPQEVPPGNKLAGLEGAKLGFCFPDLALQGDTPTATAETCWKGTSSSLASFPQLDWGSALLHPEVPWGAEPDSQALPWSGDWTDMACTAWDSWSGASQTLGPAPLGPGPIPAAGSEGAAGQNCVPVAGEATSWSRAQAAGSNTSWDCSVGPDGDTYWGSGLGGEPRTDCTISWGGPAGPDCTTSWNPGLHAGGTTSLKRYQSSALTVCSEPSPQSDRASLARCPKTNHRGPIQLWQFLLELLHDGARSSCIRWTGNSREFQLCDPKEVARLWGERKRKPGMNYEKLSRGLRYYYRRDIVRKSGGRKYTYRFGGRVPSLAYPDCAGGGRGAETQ
# In short: as §1
# ELF3 = biological target: T11, ELF3 (Homo sapiens, UniProt P78545 1-371); conditions: protein: recombinant; tags: N-terminal GST; dsDNA, one strand shown
# T11 sequence: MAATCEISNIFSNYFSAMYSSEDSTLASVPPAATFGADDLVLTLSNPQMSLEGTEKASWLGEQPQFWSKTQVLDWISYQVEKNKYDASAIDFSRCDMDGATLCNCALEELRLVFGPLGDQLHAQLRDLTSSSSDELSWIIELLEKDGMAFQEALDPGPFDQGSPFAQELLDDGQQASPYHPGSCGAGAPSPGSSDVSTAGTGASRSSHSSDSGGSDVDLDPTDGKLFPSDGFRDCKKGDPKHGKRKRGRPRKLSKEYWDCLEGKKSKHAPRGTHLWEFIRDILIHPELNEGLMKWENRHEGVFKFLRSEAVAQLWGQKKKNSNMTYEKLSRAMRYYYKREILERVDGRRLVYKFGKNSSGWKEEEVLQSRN
# In short: as §1
# CRX = CRX (Homo sapiens, UniProt O43186 1-299); conditions: protein: recombinant; tags: N-terminal GST; dsDNA, one strand shown
# Sequence of CRX (O43186 whole entry): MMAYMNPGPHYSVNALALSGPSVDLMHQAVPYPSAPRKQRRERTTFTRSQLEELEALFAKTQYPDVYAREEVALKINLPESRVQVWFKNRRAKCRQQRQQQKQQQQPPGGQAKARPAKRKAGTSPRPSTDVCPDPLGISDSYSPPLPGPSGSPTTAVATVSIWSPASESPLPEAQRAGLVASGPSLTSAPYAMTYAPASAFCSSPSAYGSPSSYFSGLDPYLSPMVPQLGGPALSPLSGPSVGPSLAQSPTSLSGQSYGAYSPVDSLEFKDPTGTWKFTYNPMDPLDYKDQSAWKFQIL
# In short: as §1
# ETV1 = ETV1 (Homo sapiens, UniProt P50549 1-477); conditions: protein: recombinant; tags: N-terminal GST; dsDNA, one strand shown
# Sequence of ETV1 (P50549 whole entry): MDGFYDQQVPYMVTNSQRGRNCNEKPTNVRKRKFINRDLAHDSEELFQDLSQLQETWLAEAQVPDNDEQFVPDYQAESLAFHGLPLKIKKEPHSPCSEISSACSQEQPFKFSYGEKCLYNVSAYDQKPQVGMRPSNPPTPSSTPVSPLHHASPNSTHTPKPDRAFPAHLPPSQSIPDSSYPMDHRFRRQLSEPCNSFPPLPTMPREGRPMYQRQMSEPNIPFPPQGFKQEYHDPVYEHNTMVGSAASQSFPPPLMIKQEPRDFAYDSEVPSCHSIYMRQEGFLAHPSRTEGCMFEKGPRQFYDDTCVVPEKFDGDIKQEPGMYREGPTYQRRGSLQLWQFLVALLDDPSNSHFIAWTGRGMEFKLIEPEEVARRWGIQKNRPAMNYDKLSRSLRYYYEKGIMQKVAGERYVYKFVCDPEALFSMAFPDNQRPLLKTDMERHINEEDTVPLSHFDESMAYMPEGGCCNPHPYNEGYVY
# In short: as §1
sequence,measurement,setting,value
TTAGCT,binding signal,FLI1,"1.13 fold enrichment (6-mer frequency, TF over GST control)"
same,binding signal,ELK1,"1.21 fold enrichment (6-mer frequency, TF over GST control)"
same,binding signal,GABPA,"1.23 fold enrichment (6-mer frequency, TF over GST control)"
same,binding signal,ERG,"1.15 fold enrichment (6-mer frequency, TF over GST control)"
same,binding signal,ELF1,"1.27 fold enrichment (6-mer frequency, TF over GST control)"
same,binding signal,EHF,"1.2 fold enrichment (6-mer frequency, TF over GST control)"
same,binding signal,SPI1,"1.2 fold enrichment (6-mer frequency, TF over GST control)"
same,binding signal,SPIB,"1.19 fold enrichment (6-mer frequency, TF over GST control)"
same,binding signal,ELK3,"1.18 fold enrichment (6-mer frequency, TF over GST control)"
same,binding signal,FEV,"1.2 fold enrichment (6-mer frequency, TF over GST control)"
same,binding signal,ETV5,"1.2 fold enrichment (6-mer frequency, TF over GST control)"
same,binding signal,HSF1,"1.82 fold enrichment (6-mer frequency, TF over GST control)"
same,binding signal,SPIC,"1.16 fold enrichment (6-mer frequency, TF over GST control)"
same,binding signal,ELF4,"1.28 fold enrichment (6-mer frequency, TF over GST control)"
same,binding signal,ELK4,"1.24 fold enrichment (6-mer frequency, TF over GST control)"
same,binding signal,ETV2,"1.28 fold enrichment (6-mer frequency, TF over GST control)"
same,binding signal,ELF3,"1.18 fold enrichment (6-mer frequency, TF over GST control)"
same,binding signal,CRX,"2.63 fold enrichment (6-mer frequency, TF over GST control)"
same,binding signal,ETV1,"1.2 fold enrichment (6-mer frequency, TF over GST control)"
